High-throughput results (PubChem)
FAK inh = blocks human focal adhesion kinase activity | biochemical FAK kinase activity assay | AID 727 | inhibition, %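 (tested at 7 µM)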 | Q05397 | 97,000 compounds, 0.84% hits; in the data active = inhibition above about 19%
Smad3 FoxH1 inh = inhibitors of human Smad3 transcription factor binding. TR-FRET Smad3/Dy647-FoxH1 peptide binding, europium anti-His. inhibition, % at 25 µM. 88,000 compounds, 0.29% hits. AID 630;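 active = compounds that reduce the energy-transfer binding signal between the protein and its labelled peptide by more than half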
ERa coact pot = ER-alpha (human) coactivator binding potentiation. P03372. coactivator binding (% of control), % at 25.6 µM. TR-FRET ERalpha-LBD/SRC-Cy5 coactivator binding, 2 h; 100 = basal binding, no effect. AID 639. 86,000 compounds, 1.3% hits; in the data active = activity above about 200%;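 also: binding measured in presence of low estradiol as agonist stimulus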
Target sequence (P03372 whole entry, looked up, the tested form may be a part): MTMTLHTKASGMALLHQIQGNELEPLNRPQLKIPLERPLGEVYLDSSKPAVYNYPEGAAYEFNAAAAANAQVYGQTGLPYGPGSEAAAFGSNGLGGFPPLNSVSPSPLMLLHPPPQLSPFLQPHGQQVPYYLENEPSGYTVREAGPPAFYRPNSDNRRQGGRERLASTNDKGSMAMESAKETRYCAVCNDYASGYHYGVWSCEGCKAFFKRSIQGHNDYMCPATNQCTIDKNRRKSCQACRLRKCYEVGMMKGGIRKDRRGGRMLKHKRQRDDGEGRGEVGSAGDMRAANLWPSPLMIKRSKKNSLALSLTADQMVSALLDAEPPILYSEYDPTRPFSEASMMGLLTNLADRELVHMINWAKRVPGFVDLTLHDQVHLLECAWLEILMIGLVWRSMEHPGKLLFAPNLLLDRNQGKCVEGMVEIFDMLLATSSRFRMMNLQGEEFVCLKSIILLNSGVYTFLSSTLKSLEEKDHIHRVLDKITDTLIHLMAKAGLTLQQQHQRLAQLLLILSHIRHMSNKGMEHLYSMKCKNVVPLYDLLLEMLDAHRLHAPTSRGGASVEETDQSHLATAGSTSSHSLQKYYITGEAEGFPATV
ERa SRC1 inh = ER-alpha (human) coactivator binding inhibition; P03372; TR-FRET ER-alpha LBD / SRC-1 peptide, estradiol-bound; inhibition, % at 25.6 µM; 86,000 compounds, 1.7% hits; in the data active = inhibition above about 50%
Candida biofilm = kills Candida albicans biofilms. C. albicans biofilm + clotrimazole, Alamar Blue. inhibition, % at 6 µM. 85,000 compounds, 0.14% hits. AID 834;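 active = inhibition above 20%; inactive = inhibition below 20%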;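 also: preformed 24 hr biofilms exposed to compound for 48 hr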
ERb SRC1 inh = ER-beta (human) coactivator binding inhibition. Q92731. 86,000 compounds, 1.3% hits. inhibition, % at 25.6 µM. TR-FRET ER-beta LBD / SRC1-Cy5 peptide binding; receptor agonist-loaded with 1 µM estradiol;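 active = compounds whose percent inhibition of the receptor-coactivator binding signal exceeds about 50% in the single-dose screen, limit read from the data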
A number is an active result; i = inactive; nt = no result given; [ ] = dose if it differs, or a comment. Sampled rows, rich in hits. Any-hit rate of the full collection: about 3.3%.

SMILES	FAK inh	Smad3 FoxH1 inh	ERa coact pot	ERa SRC1 inh	Candida biofilm	ERb SRC1 inh
CCn1c(=O)cc(OCC(=O)Nc2ccc(C)cn2)c2ccccc21	i	i	i	i	i	i
O=C(O)[C@@H](O)[C@@H](O)[C@@H](O)[C@@H](O)c1nc2ccccc2s1	nt	i	nt	nt	nt	nt
COc1cccc(C(=O)NC2CC3CCCC(C2)N3CC(=O)Nc2ccc(N(C)C)cc2)c1 (centres undefined)	i	i	i	i	i	i
COc1ccc(C)cc1-n1nnnc1SCC(=O)NC(=O)NCc1ccco1	i	i	i	73	i	i
CC(C)CN=C(N)N=C(N)N	nt	i	nt	nt	nt	nt
Cc1ccc(-c2nc3nc4ccccc4nc3n2Cc2ccco2)cc1	nt	64	i	i	i	i
CCOC(=O)CCn1cc(F)c(=O)n(Cc2ccccc2)c1=O	i	i	238.1[fluorescence artefact?]	i	i	i
CCCn1c(=O)c2ccccc2n2c(SCc3cc(=O)n4ccsc4n3)nnc12	i	i	i	50	i	i
COc1ccc(-c2cc3nc4c(c(N5CCC6(CC5)OCCO6)n3n2)CCCC4)cc1	nt	i	i	i	i	i
O=C(CSc1nnc2scc(-c3ccc(Cl)cc3)n12)NCc1ccc2c(c1)OCO2	i	i	213	i	i	i
CN1C(=O)COc2ccc(C(=O)c3oc4ccccc4c3-c3cnc4c(c3)COc3ccccc3-4)cc21	i	i	317[fluorescence artefact?]	i	i	i
Cc1ccc(-n2c([O-])nc(-[n+]3ccccc3)c2C=O)cc1	i	nt	nt	nt	nt	nt
CC(=O)N1CCN=C1SCc1ccc(Br)cc1	i	i	i	i	24.0	i
O=c1[nH]c2cc3c(cc2cc1C(c1nnnn1Cc1ccccc1)N1CCN2CCCC2C1)OCCO3 (centres undefined)	i	i	i	72[fluorescence artefact?]	i	i
Cc1c(CNCc2cccs2)c(C(=O)O)c(C)n1Cc1ccccc1	i	i	229[fluorescence artefact?]	i	i	i
CCc1ccc(NC(=S)NC2CC3CCCC(C2)N3Cc2cccs2)cc1 (centres undefined)	i	nt	nt	nt	nt	nt
CCOC(=O)N1CCC(Nc2c(N3CCN(c4cccc(C(F)(F)F)c4)CC3)c(=O)c2=O)CC1	i	i	i	i	i	63[fluorescence artefact?]
Cc1cc2cc(CNS(=O)(=O)c3ccc4ccccc4c3)ccc2n1C	i	i	651.1[fluorescence artefact?]	i	i	i
Cc1cc(C)c2cc(C#N)c(N3CCCC3)nc2c1	i	i	i	51[fluorescence artefact?]	i	i
O=C(Nc1nc(-c2cc3ccccc3oc2=O)cs1)c1ccco1	nt	i	279.8[fluorescence artefact?]	i	i	i
O=C1Oc2ccccc2C(=O)/C1=C/N1C(=O)N/C(=C\c2ccccc2O)C1=O	nt	i	nt	nt	nt	nt
O=C(Nc1nc(-c2nc3ccccc3s2)cs1)C1COc2ccccc2O1 (centres undefined)	nt	i	i	68	i	i
COc1nc(-c2ccc(C)cc2)ccc1-c1noc(-c2cccnc2)n1	nt	i	557[fluorescence artefact?]	i	i	i
CN1CCC[C@H]1c1cccnc1.O=C(O)c1ccccc1O.O=C([OH2+])c1ccccc1O.O=C([OH2+])c1ccccc1O.O=C([OH2+])c1ccccc1O.[Cu]	nt	97	nt	nt	nt	nt
CC(NC(=O)CCSc1nc(-c2ccc3c(c2)OCO3)cc(C(F)(F)F)n1)c1ccccc1 (centres undefined)	i	i	i	90.1	i	i
SMILES	FAK inh	Smad3 FoxH1 inh	ERa coact pot	ERa SRC1 inh	Candida biofilm	ERb SRC1 inh
O=C(NNC(=O)C1CC1c1ccccc1)Nc1cccc(Cl)c1 (centres undefined)	i	nt	nt	nt	nt	nt
N#Cc1ccsc1NC(=O)CSc1ncn[nH]1	i	i	i	i	nt	i
N#Cc1cc2cc3c(cc2nc1SCC(=O)OC1CCCCC1)OCO3	i	i	231[fluorescence artefact?]	i	i	i
O=C(O)CCCc1nc2ccccc2s1	i	i	i	i	i	i
CCOc1ccccc1CNC(=O)Cn1c(=O)oc2ccccc21	i	i	i	i	i	55[fluorescence artefact?]
Cc1ccc(-n2nnnc2SCC(=O)Nc2cccc(NC(=O)c3ccco3)c2)cc1C	i	i	i	79	i	i
COc1ccc(CCNC(=O)CN2C(=O)C3(OCCCO3)c3ccccc32)cc1OC	nt	i	i	i	i	i
Cc1cc(NC(=O)CSc2nnc3c(C)cc4cc5c(cc4n23)OCO5)no1	nt	i	i	51.8[fluorescence artefact?]	i	i
BrC(c1cccc2ccccc12)c1cccc2ccccc12	nt	i	nt	nt	nt	nt
COc1ccc(-n2c(CNC(=O)c3cc(OC)c(OC)c(OC)c3)n[nH]c2=S)cc1	i	nt	nt	nt	nt	nt
COc1cc(N2CCCC2)c(OC)cc1/C=c1/sc2nc3ccccc3n2c1=O	i	i	i	97[fluorescence artefact?]	i	74[fluorescence artefact?]
O=C(CSc1nnc(C2CC2)n1Cc1ccccc1)NCc1ccccc1	i	i	i	i	i	i
CC(=O)O[C@H]1CC[C@@]2(C)[C@@H](CC[C@H]3[C@H]2CC(=O)[C@]2(C)[C@@H]3C[C@H]3CC(C)=CC(=O)[C@@H]32)C1	nt	i	nt	nt	nt	nt
C=CCn1c(CNC(=O)c2cccs2)nnc1SCC(=O)Nc1ccc(C(=O)O)cc1	i	i	i	i	i	i
COc1cc(OC)cc(C(=O)NCCN2CCOCC2)c1	i	i	i	i	i	i
O=c1c2ccccc2nnn1CSc1ncnc2ccccc12	i	nt	nt	nt	nt	nt
CCN(CC)C(=O)Sc1cccc2cccnc12	i	i	i	i	i	i
COc1cc(C(=O)N2CCN(S(=O)(=O)c3ccc(F)cc3)CC2)cc(OC)c1OC	i	i	i	i	i	66.7[fluorescence artefact?]
c1ccc(NCc2cccnc2)cc1	i	i	i	i	i	i
Cc1cccc(-n2c(SCc3cc(=O)n4ccsc4n3)nc3ccccc32)c1	i	i	i	60	i	i
Cc1cccc(OCc2nnc(SCc3cc(=O)n4cc(Br)ccc4n3)o2)c1	nt	i	203	i	i	i
Cc1ccc(S(=O)(=O)NCC(=O)N(CC(=O)NCC2CCCO2)Cc2ccccc2)cc1 (centres undefined)	i	i	i	i	20	i
CCOC(=O)c1c2c(n(C)c1COC)C(=O)C(=O)c1ccc(Br)cc1-2	52	75	i	85	i	i
O=C(COC(=O)c1ccccc1NC(=O)c1ccco1)NCCC1=CCCCC1	nt	i	i	i	i	98[fluorescence artefact?]
COc1cc(/C=N/NC(=O)/C(=C\c2ccc([N+](=O)[O-])cc2)NC(=O)c2ccccc2)cc(OC)c1O	i	i	i	52.8[fluorescence artefact?]	i	i
SMILES	FAK inh	Smad3 FoxH1 inh	ERa coact pot	ERa SRC1 inh	Candida biofilm	ERb SRC1 inh
CC(C)CCSc1nc(N)c(C#N)cc1C#N	i	i	391[fluorescence artefact?]	i	i	i
N#Cc1c(N)nc(SCC(=O)OCc2ccccc2)c(C#N)c1-c1ccco1	i	i	i	i	i	i
Cn1cc(C(=O)NC2CCCCCC2)c(=O)c2cc(S(=O)(=O)N3CCCC3)ccc21	nt	i	232[fluorescence artefact?]	65	i	i
COc1ccccc1NC(=O)Cn1cnc2c1c(=O)n(C)c(=O)n2C	i	i	i	i	i	i
N#Cc1c(-c2ccccc2)c(-c2ccccc2)n(Cc2ccco2)c1NC(=O)c1cccs1	i	nt	nt	nt	nt	nt
NC(=O)Cc1c[nH]c2cccc(O)c12	nt	i	i	73[fluorescence artefact?]	i	93[fluorescence artefact?]
COc1ccc(/C=N\NC(=O)C2C(=O)NCC2c2ccccc2)cc1O (centres undefined)	i	nt	nt	nt	nt	nt
CCOC(=O)c1c(NC(=O)CSc2nncn2C)sc(C)c1C	i	i	i	i	i	i
Clc1ccc(-n2ncc3c(NCC4CCCO4)ncnc32)cc1 (centres undefined)	nt	i	i	i	23	55[fluorescence artefact?]
